This passage reports AC50 and outcome results from PubChem BioAssay (EPA / NIEHS).

“And” between values parts separate entries of the source, which are not always exact repeats. Equal values may be shown once. The source made the active and inactive calls. How the source made its calls: active means hit-call score of the fitted dose curve at least 0.9, where 1 is the maximum; inactive means score below 0.9.

Read-out in the assay: Plasminogen activator inhibitor-1 (PAI1), SERPINE1 (gene 5054)
Put plainly: BSK_hDFCGF_PAI1: BioMAP Diversity Plus: hDFCGF Assay for Plasminogen activator inhibitor-1 (PAI1) Biomarker Activity (AID 2283066). The settings on record: primary human foreskin fibroblasts; actives raise or lower the signal. How it is done:
BSK_hDFCGF is a cell-based, multiplexed-readout assay that uses foreskin fibroblast, a human skin primary cell, with measurements taken at 24 hours after chemical dosing in a 96-well plate.BSK_hDFCGF_PAI1 is an assay component measured in the BSK_hDFCGF assay. It measures PAI-1 antibody related to regulation of gene expression using ELISA technology.Data from the assay component BSK_hDFCGF_PAI1 was analyzed into 1 assay endpoint. This assay endpoint, BSK_hDFCGF_PAI1, was analyzed with bidirectional fitting relative to DMSO as the negative control and baseline of activity. Using a type of binding reporter, gain or loss-of-signal activity can be used to understand changes in the signaling as they relate to the gene SERPINE1. Furthermore, this assay endpoint can be referred to as a primary readout, because this assay has produced multiple assay endpoints where this one serves a signaling function. To generalize the intended target to other relatable targets, this assay endpoint is annotated to the cytokine intended target family, where the subfamily is plasmogen activator inhibitor.
The levels of cell surface (or secreted, indicated by the prefix "s") biomarker endpoints were measured by ELISA. Overt cytotoxicity to cells in confluent adherent cultures (all systems other than the BT system) was assessed by measuring total protein levels using sulforhodamine B (SRB) staining in parallel cultures at the time of biomarker measurements, indicated as SRB endpoints. For proliferation assays for adherent cell types, individual cell types are cultured at sub-confluence and relative cell numbers quantified by SRB staining at time points optimized for each system (48 h: 3C and CASM3C systems; 72 h: BT and HDF3CGF systems; 96 h: SAg system). SRB was performed by staining cells with 0.1% SRB after fixation with 10% TCA and reading wells at 560 nm.Viability and proliferation of PBMC (T cells) was quantified by Alamar Blue reduction for the SAg and BT systems. For PBMC viability (referred to as PBMC Cytotoxicity within the assay endpoint names), cells were plated (75,000/well in a 96-well plate) and then chemical samples added for 1 h before addition of activators, SEB and TSST-1 (20 ng/mL final concentration each). Cells were incubated for 90 h. Then, Alamar Blue (20 uL/well) (Invitrogen, Cat DAL1100) was added for 6 h, and the plates were read with a fluorescence microplate reader at 546/580 nm (excitation/emission). For PBMC proliferation, cells were plated and activated as above but incubated for only 16 h prior to addition of Alamar Blue. Plates were read after 6 h.
`Oc1cc(Cl)ccc1Oc1ccc(Cl)cc1Cl`: the AC50 was 6.96 µM (active) and 8.43 µM (active) and 7.44 µM (active).

For `C#CCN1C(=O)COc2cc(F)c(N3C(=O)C4=C(CCCC4)C3=O)cc21`, the result was inactive. `Cc1[nH]c(=O)n(C(C)(C)C)c(=O)c1Cl`: the result was inactive.

Turning to `O=C(O)CCCOc1ccc(Cl)cc1Cl`, the result was inactive. `CCCN(CCOc1c(Cl)cc(Cl)cc1Cl)C(=O)n1ccnc1`: the half-maximal activity concentration (AC50) was 23.9 µM (active).

Take `COP(=O)(OC)OC=C(Cl)Cl`: the outcome was inactive.

Turning to `O=C(Nc1ccccc1)Nc1cnns1`, the outcome was inactive. For `CC1(c2ccc(Oc3ccccc3)cc2)OC(=O)N(Nc2ccccc2)C1=O` (stereo not given), the outcome was inactive. Consider `O=[N+]([O-])/N=C1\NCCN1Cc1ccc(Cl)nc1`, for which the result was inactive.

With `O=C(O)COc1ccc(Cl)cc1Cl`, the outcome was inactive. As to `CCS(=O)(=O)c1cccnc1S(=O)(=O)NC(=O)Nc1nc(OC)cc(OC)n1`, the result was inactive. Turning to `CNC(=O)Oc1ccccc1OC(C)C`, the outcome was inactive. Regarding `CC[C@H](C)[C@H]1O[C@]2(C=C[C@@H]1C)C[C@@H]1C[C@@H](C/C=C(\C)[C@@H](O[C@H]3C[C@H](OC)[C@@H](O[C@H]4C[C@H](OC)[C@@H](O)[C@H](C)O4)[C@H](C)O3)[C@@H](C)/C=C/C=C3\CO[C@@H]4[C@H](O)C(C)=C[C@@H](C(=O)O1)[C@]34O)O2` (tested in a mixture with another compound), the AC50 was 6.95 µM (active). For the compound `CCC(C)(NC(=O)c1cc(Cl)c(C)c(Cl)c1)C(=O)CCl` (stereo not given), the concentration at half-maximal activity (AC50) is 8.04 µM (active). In the case of `ClC1C(Cl)C(Cl)C(Cl)C(Cl)C1Cl` (stereo not given), the result was inactive.

In the case of `CNC(=O)Oc1cccc(N=CN(C)C)c1`, the outcome was inactive.

Turning to `CC1(C)C(C=C(Cl)Cl)C1C(=O)OC(C#N)c1ccc(F)c(Oc2ccccc2)c1` (stereo not given), the result was inactive. `O=C(NC(=O)c1c(F)cccc1F)Nc1ccc(OC(F)(F)C(F)OC(F)(F)F)c(Cl)c1` (stereo not given): the result was inactive. Turning to `CCN(CC)C(=O)SCc1ccc(Cl)cc1`, the result was inactive. In the case of `O=C1c2ccccc2C(=O)N1SC(Cl)(Cl)Cl`, the outcome was inactive. Same read-out and setting: for `[2H]C1([2H])[n+]2ccccc2-c2cccc[n+]2C1([2H])[2H]` the value was “inactive”; for `COc1nn(CSP(=S)(OC)OC)c(=O)s1`, “inactive”. With `CNC(=O)CSP(=S)(OC)OC`, the result was inactive.

Turning to `C[C@H]1[C@H](c2ccc(Cl)cc2)SC(=O)N1C(=O)NC1CCCCC1`, the outcome was inactive. As for `CC(C)OC(=O)Nc1cccc(Cl)c1`, the result was inactive. Take `COC(=O)c1ccccc1S(=O)(=O)NC(=O)N(C)c1nc(C)nc(OC)n1`: the result was inactive. With `COC(=O)c1ccccc1CS(=O)(=O)NC(=O)Nc1nc(OC)cc(OC)n1`, the result was inactive. Same read-out and setting: for `CCc1ccc(C(=O)NN(C(=O)c2cc(C)cc(C)c2)C(C)(C)C)cc1` the value was “inactive”; for `Cc1cc(C)nc(NC(=O)NS(=O)(=O)c2ccccc2C(=O)OC2COC2)n1`, “inactive”. As to `CCOCN(C(=O)CCl)c1c(C)cccc1CC`, the AC50 is 21.8 µM (active). For the compound `Oc1ccc(Cl)cc1Cc1ccccc1`, the concentration at half-maximal activity (AC50) is 24.5 µM (active) [middle of 6 runs].

Regarding `N#Cc1c(Cl)c(Cl)c(Cl)c(C#N)c1Cl`, the AC50 was 0.615 µM (active). The same measure, in the same setting: the figure for `CCC(C)Nc1c([N+](=O)[O-])cc(C(C)(C)C)cc1[N+](=O)[O-]` (stereo not given) is 5.08 µM (active). Same read-out and setting: for `CCOc1nc(NC)nc(NC(=O)NS(=O)(=O)c2ccccc2C(=O)OC)n1` the value was 5.36 µM (active). As to `CC(C)N(C(=O)COc1nnc(C(F)(F)F)s1)c1ccc(F)cc1`, the result was inactive. `CCC(C)(C)C(=O)OC1=C(c2ccc(Cl)cc2Cl)C(=O)OC12CCCCC2`: the AC50 was 6.68 µM (active). Regarding `Clc1ccccc1-c1nnc(-c2ccccc2Cl)nn1`, the outcome was inactive. `COP(=S)(OC)Oc1ccc(SC)c(C)c1`: the result was inactive.

Regarding `CN1CSC(=S)N(C)C1`, the AC50 is 24.2 µM (active). Turning to `COP(=S)(OC)Oc1ccc([N+](=O)[O-])cc1`, the half-maximal activity concentration (AC50) was 6.41 µM (active).
